# System: RARb homodimer (NR concentration 270 nM)
# Experiment: PBM binding z-score (relative to random genomic background probes); higher = stronger binding; sequences stand for … in GC…GCGATTGACAGCGTAGAATGAAGG
# Summary of the method: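 Scanned fluorescence from custom Agilent 4×180K protein-binding microarrays was regression-normalized. Binding z-scores use random background probes as reference. Ligand-free nuclear receptor dimers were incubated on the arrays for 1 h and detected with antibodies against each partner (one per run).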
row,Sequence,PBM binding z-score
1,CCTACTGGGCCATTCACAGGTCATTGATCATATG,2.72
2,CCAGACAGGTGAGAAGGTAACTCAACCTCGATTA,0.715
3,TCTTGTAGATCAACAGGAGGTTTAGAAAGATCGA,-0.821
4,TCTATTAGTTGATTAGGGAAACCGAAACAGCGGA,0.0312
5,CTACCAACGTGAACAAGGTCGTTGATTACTATTC,1.42
6,GCTAGCAGGCCATTCGGGTCACTCAATGACGGGC,2.3
7,TGGAGTAGGTTAGTCGGGGCATTCAGCCAACATA,1.41
8,ATATCTAGGTAAAGATAGTTCAGTGAATGCAAAT,0.985
9,TCTTGTAGATCAAAGGTGAAGAAAGCCGAAGCCT,0.902
10,TCTTGTAGATCACCAGGAGGTTAAGAAAGATCGA,0.751
11,AGTCAAAGTTCACTGGGTAACGTAAGATTCAGCT,3.82
12,ATCTCTACGTAACAAGTTCAGTGAAAGAGAGGAC,1.68
13,CCTAGCAGGCAAATCTGGGTCACTCAAGGCTTGA,1.85
14,CCTTACGGGTCACGAGGTGATAGCACGACGAGCG,3.52
15,TAGCCTAGGTTATTGGGCCAGTATAGTACGCATC,0.536
16,ACTATTAGTTGACTTAGGGCAACCTATACGACGC,0.929
17,ACAGACAGGTGAGTCAAGGTAACTCAGCTGGACG,0.0236

# Reference: the supplement of paper PMC6555819
